High-throughput results from PubChem BioAssay.
An excerpt weighted towards active compounds, which were near 1.8% of everything screened.
RN4220 kill – growth inhibition of S. aureus RN4220, primary screen, OD600 | 330,000 compounds, 0.33% hits | inhibition, % (no concentration beside the values) | 16 h | AID 1259311, 2017; in the data active = inhibition above about 85%;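 note: plate controls were untreated cells for no effect and reference antibiotic for full effect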
ugtP null kill – growth inhibition of ugtP-null S. aureus, primary screen, RN4220 ugtP deletion, OD600 | 16 h | growth inhibition, % (concentration not given with the values) | 330,000 compounds, 0.54% hits; in the data active = growth inhibition above about 68%;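 note: plate controls were untreated wells for no effect and antibiotic for full effect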
PfHsp40 yeast – rescue of yeast from PfHsp40 toxicity, primary screen, S. cerevisiae, ATP luminescence; 340,000 compounds, 0.68% hits; growth rescue, % at 12.5 µM; S. cerevisiae expressing PfHsp40, growth rescue; in the data active = growth rescue above about 28%, passing the limit was not always enough;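 note: yeast W303a lacking pdr1 and pdr3 grown in galactose medium; growth measured after three days at 30 °C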
PriA SSB inh – inhibitors of Klebsiella pneumoniae PriA binding to SSB C-terminal tail, primary screen, biochemical, AlphaScreen. PriA–SSB C-terminal tail interaction (Klebsiella pneumoniae). AlphaScreen SSBct-PriA binding, biotinylated peptide. inhibition, % at 33 µM. 430,000 compounds, 0.6% hits. AID 1272365, 2023; in the data active = inhibition mostly above about 37%, no sharp cut-off; inactive = mostly below about 20%;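 note: plate controls were negative control peptide for no effect and reference peptide for full effect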
Mtb hypoxia inh – PubChem AID 1159583; M. tuberculosis hypoxia-regulated fluorescent reporter, fluorescence; 300,000 compounds, 0.1% hits; fluorescence inhibition, % (concentration not given with the values); in the data active = fluorescence inhibition mostly above about 23%, no sharp cut-off; inactive = mostly below about 17%
VHR inh abs – VHR1 phosphatase inhibitors, primary screen, biochemical, absorbance, uHTS. Dual specificity protein phosphatase 3 (Homo sapiens), P51452. recombinant VHR phosphatase, pNPP absorbance. inhibition, % at 13.3 µM. 290,000 compounds, 0.52% hits. AID 1654, 2009; in the data active = inhibition above about 50%
Target sequence (P51452 whole entry, looked up): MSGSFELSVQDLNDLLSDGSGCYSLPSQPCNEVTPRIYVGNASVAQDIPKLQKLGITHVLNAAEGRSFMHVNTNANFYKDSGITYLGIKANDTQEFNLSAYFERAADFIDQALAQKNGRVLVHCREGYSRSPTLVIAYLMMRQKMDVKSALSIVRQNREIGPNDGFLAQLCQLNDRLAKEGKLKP
The depositor's hits bear a star; u = inconclusive; x = no result given; ! = repeats disagree.

SMILES	RN4220 kill	ugtP null kill	PfHsp40 yeast	PriA SSB inh	Mtb hypoxia inh	VHR inh abs
CC(O)C1CCC2C3CCC4=CC(=O)CC[C@]4(C)C3CC[C@]12C (stereo partly specified)	11.8	2.8	x	x	3.6	x
COc1ccc(-c2c3c(nc4sc(C(=O)NCC5CCCO5)c(N)c24)CC(C)(C)CC3=O)cc1 (stereo unspecified)	x	x	x	-2.0	x	x
Cc1ccc2cc(CN(Cc3cccs3)Cc3nnnn3CC3CCCO3)c(=O)[nH]c2c1 (stereo unspecified)	4.0	1.0	0.0	5.5	-10.6	-10.2
O=C(Cc1ccc2c(c1)OCO2)N(Cc1ccccc1)c1nc2ccccc2s1	x	x	x	-49.0	x	x
C(=N/N1CCN(c2ccccc2)CC1)/c1ccncc1	x	x	164.1*	x	x	30.7
CC1=C/C(=N\OS(=O)(=O)c2ccccc2)C(C(C)C)=CC1=O	x	x	46.3*	x	x	-1.2
O=C(NCC(c1cccs1)N1CCc2ccccc21)c1ccccc1[N+](=O)[O-] (stereo unspecified)	x	x	x	46.0*	x	x
O=C(NCc1ccc(F)cc1)c1cc(=O)c(OCc2ccccc2)c[nH]1	x	x	x	-10.0	x	x
Cc1cc(C(=O)NCCCOC(C)C)c2ccccc2n1	-1.5	1.6	0.8	-16.9	7.2	50.3*
O=C(Nc1cccc(-c2nc3ccccc3o2)c1)c1ccc2ncsc2c1	x	x	x	-27.0	x	x
CC(C)N(C(=O)Cn1nc(C2CC2)c2cnn(-c3ccccc3)c2c1=O)C(C)C	x	x	x	2.0	x	x
Cc1cccc(S(=O)(=O)Nc2cccc(-c3cn4ccsc4n3)c2)c1	-2.0	84.7*	1.4	13.7	9.0	14.3
O=C(NCC(c1cccs1)N1CCOCC1)c1ccccc1NS(=O)(=O)c1cccc([N+](=O)[O-])c1 (stereo unspecified)	9.7	1.4	-1.2	5.9	4.2	55.6*
O=C(NC(=S)NCc1ccco1)c1ccc(Br)o1	x	x	x	45.0*	x	x
O=c1[nH]c2ccccc2n1C1=CCCC1	-2.4	-5.2	-0.3	-21.0	x	13.9
O=C(NNc1ccc(O)cc1)c1ccc(Br)cc1	22.1	91.2*	12.0	-1.3	3.7	0.5
COc1ccc(NC(=O)CC(NCc2ccccn2)C(=O)O)cc1 (stereo unspecified)	5.3	9.1	-1.7	-7.6	13.1	18.2
CCN(c1ccccc1)S(=O)(=O)c1ccc(C(=O)Nc2nc(-c3ccc(F)cc3F)cs2)cc1	x	x	x	-5.0	x	x
O=c1[nH]c(-c2ccc(O)cc2)nc2scc(-c3cccs3)c12	-19.9	2.3	4.3	-10.8	8.3	22.8
COc1cc(-c2nnc(NC(=O)CCCS(=O)(=O)c3ccc(F)cc3)o2)cc(OC)c1OC	x	x	x	-1.0	x	x
CC(Oc1ccccc1F)C(=O)NCCOc1ccc2nnc(-c3ccccc3)n2n1 (stereo unspecified)	x	x	x	-3.0	x	x
CCCc1ccc(Oc2cn[nH]c2-c2ccc(O)c(C)c2O)cc1	99.4*	100.1*	83.3*	30.5	13.1	-16.7
Cc1ccc(-n2c(O)c(/C=N/NC(=O)C3COc4ccccc4O3)c3ccccc3c2=O)cc1 (stereo unspecified)	x	x	205.0*	x	x	2.6
COc1ccccc1N1CCN(C(=O)c2cn(C)nc2OC)CC1	x	x	x	-18.0	x	x
CCc1ccc2[nH]c(=O)c(C3C(C#N)=C(N)Oc4c3ccc3cccnc43)cc2c1 (stereo unspecified)	7.3	-1.4	80.5*	17.3	8.0	16.6
SMILES	RN4220 kill	ugtP null kill	PfHsp40 yeast	PriA SSB inh	Mtb hypoxia inh	VHR inh abs
CC(=O)N1CC(C(=O)NCCc2ccc(F)cc2)C1	x	x	x	-10.0	x	x
O=C(C=Cc1ccco1)NC(=S)Nc1cc(C(F)(F)F)ccc1N1CCOCC1	-4.3	95.9*	x	x	-0.8	x
Nc1ccc(C(=O)O)cc1	4.7	-0.8	-0.2	-0.6	-3.4	x
COCCN=c1scc(-c2ccccc2)n1N=Cc1c[nH]c2ccccc12	-15.1	17.4	x	51.3*	-0.6	x
CCOC(=O)C1=c2s/c(=C\c3cccnc3)c(=O)n2C(N)=C(C(=O)OC)C1c1cccnc1 (stereo unspecified)	x	x	-0.2	x	x	52.3*
O=C(Nc1ccccc1Oc1cccnc1)C1CCCN(Cc2ccc(F)cc2)C1 (stereo unspecified)	0.7	4.4	-0.8	2.6	5.9	57.1*
Cc1ccc(S(=O)(=O)/N=C2\C=C(Nc3ccc(O)cc3)C(=O)c3ccccc32)cc1	68.0	27.6	3.7	x	4.7	x
O=C(NCc1cc(-c2cccs2)on1)c1ccc2c(c1)OCO2	x	x	x	1.0	x	x
Cc1ccc(S(=O)(=O)NN=Cc2cccnc2)cc1	6.5	6.3	x	-9.4	6.0	x
Cc1ccnc(Nc2ccc(NCCNC(=O)Nc3cccc(C(F)(F)F)c3)nn2)c1	x	x	x	32.0*	x	x
O=C(Nc1nc(-c2ccccn2)cs1)c1ccc(N2CCCC2)nn1	x	x	x	72.0*	x	x
COc1ccccc1NS(=O)(=O)c1cc(NC(=O)C(C)C)ccc1N1CCCCC1	-5.1	5.1	-2.2	-0.4	6.6	14.7
Cc1ncc(CO)c(C=NNc2ccc(C(F)(F)F)cn2)c1O	x	x	x	71.7*	x	x
FC(F)(F)c1cc(CCN2C(=S)NC[C@@H]2Cc2ccccc2)cc(C(F)(F)F)c1	x	x	47.6*	-1.6	x	-0.5
COc1cccc(CNCCc2c[nH]c3ccccc23)c1OCc1ccccc1	4.0	-33.3	-1.0	44.8*	2.2	59.9*
Cn1nc(C2CC2)cc1N1CCN(C(=O)CCS(=O)(=O)c2ccccc2)CC1	x	x	x	1.0	x	x
O=C(NCc1ccncc1)C(=O)Nc1cc2c3c(c1)CCC(=O)N3CCC2	x	x	x	-12.0	x	x
CCCC(CCC)c1nnc(NC(=O)c2ccco2)s1	4.1	-0.3	u	2.4	8.6	59.7*
COc1ccccc1NC(=O)c1ccc(C)c(S(=O)(=O)N2CCCCC2)c1	-0.4	1.1	0.3	-22.5	2.4	52.9*
CCOC(=O)c1ccc2[nH]cc(S(=O)(=O)c3ccc(C)cc3)c(=O)c2c1	x	x	x	10.0	x	x
O=c1c2ccccc2c(-c2cccc(C(F)(F)F)c2)nn1-c1ccccc1	-0.8	-13.9	-0.3	-8.5	8.2	1.7
COc1cc(C(=O)NCC2(c3cccs3)CC2)cc(OC)c1OC	x	x	x	-12.0	x	x
CCCCc1ccc(NC(=O)Nc2cn(C)c3ccccc23)cc1	x	x	x	-17.0	x	x
N#CC1=C(N)Oc2cc3ccccc3cc2C1c1cccnc1 (stereo unspecified)	2.3	10.4	1.2	7.5	17.3	0.1
CCN(C(=O)COC(=O)c1nc(Cl)ccc1Cl)c1c(N)n(Cc2ccccc2)c(=O)[nH]c1=O	2.8	-1.2	-0.2	8.7	29.5*	x
